According to PubChem BioAssay (EPA / NIEHS):
Inconclusive results are not listed. Active and inactive are the calls of the source. How the source made its calls, unless noted: active means hit-call score of the fitted dose curve at least 0.9, where 1 is the maximum; inactive means score below 0.9.

Key:
PGR (gene 5241) [1] = molecular target: PGR (gene 5241) (UniProt P06401); assay: TOX21_PR_BLA_Followup_Antagonist_ratio: Tox21 HEK293 Progesterone Receptor (PR) Antagonism Beta-lactamase Follow-Up Assay, Ratio (AID 2283934; active means hit-call score of the fitted dose curve at least 0.9, where 1 is the maximum;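 further: PR-UAS-bla HEK293T cells stimulated with 1 nM R5020 agonist for 16 hr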)
PGR (gene 5241), sequence (P06401 whole entry, looked up): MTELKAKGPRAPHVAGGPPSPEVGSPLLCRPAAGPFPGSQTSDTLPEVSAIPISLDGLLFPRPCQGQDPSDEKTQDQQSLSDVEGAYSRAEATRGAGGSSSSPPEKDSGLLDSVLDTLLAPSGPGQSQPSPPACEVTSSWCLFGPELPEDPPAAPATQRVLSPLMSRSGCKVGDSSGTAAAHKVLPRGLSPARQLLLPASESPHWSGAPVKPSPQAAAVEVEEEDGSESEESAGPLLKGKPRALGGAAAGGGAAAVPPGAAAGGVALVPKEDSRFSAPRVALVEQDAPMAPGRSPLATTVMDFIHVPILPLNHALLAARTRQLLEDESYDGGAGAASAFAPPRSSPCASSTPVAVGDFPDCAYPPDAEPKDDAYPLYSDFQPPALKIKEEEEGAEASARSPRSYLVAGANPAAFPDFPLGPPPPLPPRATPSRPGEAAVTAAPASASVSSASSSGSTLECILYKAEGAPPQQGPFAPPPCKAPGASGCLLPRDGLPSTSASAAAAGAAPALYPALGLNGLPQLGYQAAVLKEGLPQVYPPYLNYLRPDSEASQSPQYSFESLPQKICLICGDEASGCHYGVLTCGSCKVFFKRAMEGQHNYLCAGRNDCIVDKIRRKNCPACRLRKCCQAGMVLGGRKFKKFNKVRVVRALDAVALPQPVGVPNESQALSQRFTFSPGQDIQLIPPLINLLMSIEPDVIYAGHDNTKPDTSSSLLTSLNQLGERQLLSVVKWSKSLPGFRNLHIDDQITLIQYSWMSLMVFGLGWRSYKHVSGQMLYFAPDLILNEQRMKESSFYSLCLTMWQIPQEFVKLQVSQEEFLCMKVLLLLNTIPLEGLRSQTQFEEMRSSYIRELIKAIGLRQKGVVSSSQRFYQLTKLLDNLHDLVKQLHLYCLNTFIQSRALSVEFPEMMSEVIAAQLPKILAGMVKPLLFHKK
In short: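 Antagonist mode used 1 nM R5020 (final) as agonist on a beta-lactamase reporter line in HEK293T cells. Activity was taken from the substrate cleavage ratio after 16 hr exposure.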

[2] = TOX21_PR_BLA_Followup_Agonist_viability: Viability Assessment in the Tox21 HEK293 Progesterone Receptor (PR) Agonism Beta-lactamase Follow-Up Assay (AID 2283935; active means hit-call score of the fitted dose curve at least 0.9, where 1 is the maximum;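 further: signal loss means lower viability so actives are cytotoxic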)
In short: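 Multiplexed viability counter-screen: ATP-coupled luciferase signal measured after 30 min at room temperature, following 16 hr compound treatment of PR-UAS-bla HEK293T cells grown in charcoal-stripped serum.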

PGR (gene 5241) [3] = molecular target: PGR (gene 5241) (UniProt P06401); assay: TOX21_PR_LUC_Followup_Antagonist: Tox21 HEK293 Progesterone Receptor (PR) Antagonism Luciferase Follow-Up Assay (AID 2283938; active means hit-call score of the fitted dose curve at least 0.9, where 1 is the maximum;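 further: curve fitted upward as signal gain over DMSO baseline despite antagonist label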)
In short: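 Luminescence from ONE-Glo was measured 30 min after reagent addition, following 16 h exposure of HEK293-PR-A-luc cells (3,000/well, plated 5 h earlier) to DMSO-dissolved compounds at 37C; DMSO served as baseline.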

[4] = TOX21_PR_LUC_Followup_Antagonist_viability: Viability Assessment in the Tox21 HEK293 Progesterone Receptor (PR) Antagonism Luciferase Follow-Up Assay (AID 2283940; active means hit-call score of the fitted dose curve at least 0.9, where 1 is the maximum)
In short: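 Cellular ATP, measured with luciferase-coupled CellTiter-Glo, served as the viability endpoint after HEK293-PR-A-luc cells were exposed to test compounds for 16 h at 37C.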

[5] = TOX21_PR_LUC_Followup_Agonist_viability: Viability Assessment in the Tox21 HEK293 Progesterone Receptor (PR) Agonism Luciferase Follow-Up Assay (AID 2283941; active means hit-call score of the fitted dose curve at least 0.9, where 1 is the maximum;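 further: loss of signal means cytotoxicity so actives lower viability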)
In short: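 Luminescent ATP quantitation (CellTiter-Glo) serves as the read-out; a drop flags cytotoxic compounds. Cells are HEK293-PR-A-luc grown in 10% charcoal-stripped FBS, plated 3,000/well, and exposed to compound for 16 h.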

[6] = CCTE_Shafer_MEA_dev_firing_rate_mean: CCTE's Neural Network Formation Assay for Mean Firing Rate, Shafer Lab (AID 2284031);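 further: AUC of well mean spike rate recorded on DIV 5 7 9 and 12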
In short: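 Developing rat cortical networks on MEA plates undergo 12-day compound exposure. Firing frequency, averaged across active electrodes, is integrated as area under the curve over four recording days, referenced to DMSO.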

[7] = CCTE_Shafer_MEA_dev_per_burst_spike_percent: CCTE's Neural Network Formation Assay for Percent of Spikes in a Burst, Shafer Lab (AID 2284032)
In short: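 Rat primary cortical neurons on 16-electrode MEA wells, dosed from plating day 0 for 12 days with renewal on DIV 5 and 9; spikes-in-bursts percentage averaged over bursting electrodes, collapsed as AUC across days 5, 7, 9, 12; loss direction versus DMSO.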

[8] = CCTE_Shafer_MEA_dev_active_electrodes_number: CCTE's Neural Network Formation Assay for Number of Active Electrodes, Shafer Lab (AID 2284040; active means hit-call score of the fitted dose curve at least 0.9, where 1 is the maximum)
In short: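 Rat cortical primary cultures, 1.5 x 10^5 cells/well, PEI-coated MEA, laminin drop. Continuous exposure DIV 0–12; full media/compound change DIV 5, 9. Readout: electrodes with mean firing ≥5 spikes/min; AUC across days; loss vs DMSO.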

[9] = CCTE_Shafer_MEA_dev_bursting_electrodes_number: CCTE's Neural Network Formation Assay for Number of Bursting Electrodes, Shafer Lab (AID 2284043; active means hit-call score of the fitted dose curve at least 0.9, where 1 is the maximum)
In short: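 Read-out is the per-well number of electrodes bursting at least once every 2 minutes, recorded on days 5, 7, 9 and 12 and collapsed by trapezoidal area under the curve. Cultures were primary rat cortical neurons on MEA plates, treated continuously from plating.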

[10] = CCTE_Shafer_MEA_dev_per_burst_interspike_interval: CCTE's Neural Network Formation Assay for Burst Interspike Interval, Shafer Lab (AID 2284044);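 further: mean spike spacing inside bursts as AUC over recordings on days 5 7 9 12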
In short: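 Mean interspike interval within single-electrode bursts, averaged over bursting electrodes, from rat cortical cultures on MEA plates recorded on days 5, 7, 9 and 12. Continuous compound exposure from plating; trapezoidal AUC fitted downward relative to DMSO.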

[11] = CCTE_Shafer_MEA_dev_burst_duration_mean: CCTE's Neural Network Formation Assay for Mean Burst Duration, Shafer Lab (AID 2284045)
In short: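 Read-out: average first-to-last-spike interval within single-electrode bursts, averaged over bursting electrodes per well, then summarised as area under the curve across days 5, 7, 9 and 12. Developing rat cortical networks were exposed from day 0.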

[12] = CCTE_Shafer_MEA_dev_interburst_interval_mean: CCTE's Neural Network Formation Assay for Mean Interburst Interval, Shafer Lab (AID 2284046);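 further: well-mean interburst interval of bursting electrodes as AUC over four recording days; curve fitted for decrease in interburst interval relative to DMSO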
In short: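 Network formation assay in primary rat cortical cultures, exposed from DIV 0 to 12. Mean interburst interval per well, integrated as AUC over four recordings.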

[13] = CCTE_Shafer_MEA_dev_network_spike_number: CCTE's Neural Network Formation Assay for Number of Network Spikes, Shafer Lab (AID 2284048);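 further: synchronized bursts across electrodes counted on days 5 7 9 12 and integrated as AUC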
In short: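 Developing networks of primary rat cortical neurons are treated over 12 days starting at plating, with media and compound fully replaced on DIV 5 and 9. Network spike counts from four recording days are integrated as trapezoidal AUC.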

[14] = CCTE_Shafer_MEA_dev_network_spike_peak: CCTE's Neural Network Formation Assay for Mean Number of Electrodes in Network Spike, Shafer Lab (AID 2284049)
In short: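 Rat cortical primary culture, 1.5 x 10^5 cells/well, 48-well MEA (16 electrodes/well). Dosing day 0 through DIV 12, full media/compound exchange DIV 5, 9. AxIS adaptive spike detection; AUC over days 5/7/9/12; loss-of-signal vs DMSO.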

[15] = CCTE_Shafer_MEA_dev_spike_duration_mean: CCTE's Neural Network Formation Assay for Mean Spike Duration, Shafer Lab (AID 2284051);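 further: mean network spike duration pooled as area under curve over DIV 5 to 12 recordings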
In short: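 With DMSO as baseline, loss of mean network spike duration was scored from extracellular recordings of rat cortical neurons on MEA plates. Exposure spanned plating to DIV 12; the four recording days were collapsed into one AUC value.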

[16] = CCTE_Shafer_MEA_dev_per_network_spike_spike_number_mean: CCTE's Neural Network Formation Assay for Mean Number of Spikes in a Network Spike, Shafer Lab (AID 2284053)
In short: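 First, rat cortical cells (1.5 x 10^5/well) were seeded onto MEA wells; second, dosing began at plating and was refreshed on DIV 5 and 9; finally, network-spike spike counts across DIV 5–12 were summarized as AUC.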

[17] = CCTE_Shafer_MEA_dev_per_network_spike_spike_percent: CCTE's Neural Network Formation Assay for Percent of Spikes in a Network Spike, Shafer Lab (AID 2284054)
In short: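 Rat primary cortical cultures, 1.5 x 10^5 cells/well on MEA. Continuous compound exposure d0–12, medium/compound renewed DIV 5, 9. Network-spike spike % (0.05 s peak window), AUC over 4 recordings, DMSO baseline.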

[18] = CCTE_Shafer_MEA_dev_LDH: CCTE's Lactate Dehydrogenase Assay for Cytotoxicity in the Neural Network Formation Assay, Shafer Lab (AID 2284068; active means hit-call score of the fitted dose curve at least 0.9, where 1 is the maximum;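 further: exposure for twelve days from plating with re-dosing on DIV 5 and 9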)
In short: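 Developing rat cortical networks on MEA plates are exposed to compound for 12 days from plating. LDH activity is measured spectrophotometrically, with DMSO as baseline.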

[19] = CCTE_Shafer_MEA_dev_mutual_information_norm: CCTE's Neural Network Formation Assay for Mutual Information Normalization, Shafer Lab (AID 2284091)
In short: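 Developing rat cortical networks on 16-electrode MEA wells are treated throughout formation (DIV 0–12). Shared electrode information is recorded four times, converted to area-under-curve, and fitted for decreases against DMSO vehicle.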

[20] = CCTE_Shafer_MEA_dev_correlation_coefficient_mean: CCTE's Neural Network Formation Assay for Mean Correlation Coefficient, Shafer Lab (AID 2284093)
In short: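 Extracellular firing from rat cortical networks on 48-well MEAs, DMSO-referenced, negative fitting direction. Compound present from plating to DIV12; mean pairwise correlation per well integrated over DIV5–12 recordings by trapezoidal AUC.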

Measured: outcome

Cl/C(=C\n1cncn1)c1ccc(Cl)cc1Cl
inactive: PGR (gene 5241) [1] | [2] | PGR (gene 5241) [3] | [4] | [5]

c1cc2c3c(c1)ccc1cccc(c13)C2
not listed: PGR (gene 5241) [1] | [2] | PGR (gene 5241) [3] | [4] | [5]
inactive: all other assays above
